High-throughput results deposited in PubChem BioAssay by National Center for Advancing Translational Sciences (NCATS).
SMN2 splice enh – qHTS Assay for Enhancers of SMN2 Splice Variant Expression | HEK293 SMN2-luciferase splicing reporter, luminescence, 30-36 h | Potency, µM (highest dose often 46.1 µM), usual class: activators | hit rate 2.8% among 210,000 | AID 1458, 2008; further: nearly all actives have a fitted effect of over 55% in size
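HEK293 cells carry an SMN2 minigene-luciferase reporter in which exon 7 inclusion puts luciferase in frame. Cells were seeded at 2000 cells/well, attached for 10-12 hours, then exposed to compounds for 30-36 hours at 37C before ONE-Glo luminescence.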
NPC1 promoter act – qHTS Assay for NPC1 Promoter Activators; Huh7 NPC1 promoter luciferase reporter, 24 h; Potency, µM (titrated, usually from 9.22 µM), hits mostly activators; hit rate 2.4% among 320,000; further: nearly all actives have a fitted effect of over 60% in size
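Luminescence read-out of NPC1 promoter-driven luciferase in stably transfected Huh7 cells; compounds delivered in DMSO and left 24 h at 37C, 5% CO2, qHTS titration format.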
Rab9 prom act – qHTS Assay for Rab9 Promoter Activators; Huh7 Rab9 promoter-luciferase reporter, luminescence, 24 h; Potency, µM (series often up to 9.22 µM), actives largely listed as activators; hit rate 2.8% among 320,000; further: nearly all actives have a fitted effect of over 60% in size
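Luminescence read-out: Huh7 cells stably expressing Rab9-luciferase, treated 24 h with compound at 37 °C, then lysed with luciferase reagent for 10 min at ambient before reading.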
ELG1 genotox – qHTS screen for small molecules that induce genotoxicity in human embryonic kidney (HEK293T) cells expressing luciferase-tagged ELG1. HEK293T ELG1-luciferase reporter, luminescence, 16 h. Potency, µM (titrated, usually from 46 µM), actives largely listed as activators. AID 504466, 2011. hit rate 1.3% among 330,000; further: nearly all actives have a fitted effect of over 60% in size
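Step 1: seed 2,000 HEK293T ELG1-luciferase cells per well. Step 2: add compound or DMSO, incubate 16 hr at 37 °C. Step 3: ONE-Glo, 30 min at room temperature, read luminescence.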
FLuc modulator – qHTS profiling assay for firefly luciferase inhibitor/activator using purifed enzyme and Km concentrations of substrates (counterscreen for miR-21 project) | Luciferin 4-monooxygenase (Photinus pyralis), P08659 | purified FLuc, Km substrates, luminescence inhibition | Potency, µM (doses to about 57.5 µM), actives largely listed as inhibitors | hit rate 6.9% among 360,000; further: nearly all actives have a fitted effect of over 55% in size
Target sequence (P08659 whole entry, looked up): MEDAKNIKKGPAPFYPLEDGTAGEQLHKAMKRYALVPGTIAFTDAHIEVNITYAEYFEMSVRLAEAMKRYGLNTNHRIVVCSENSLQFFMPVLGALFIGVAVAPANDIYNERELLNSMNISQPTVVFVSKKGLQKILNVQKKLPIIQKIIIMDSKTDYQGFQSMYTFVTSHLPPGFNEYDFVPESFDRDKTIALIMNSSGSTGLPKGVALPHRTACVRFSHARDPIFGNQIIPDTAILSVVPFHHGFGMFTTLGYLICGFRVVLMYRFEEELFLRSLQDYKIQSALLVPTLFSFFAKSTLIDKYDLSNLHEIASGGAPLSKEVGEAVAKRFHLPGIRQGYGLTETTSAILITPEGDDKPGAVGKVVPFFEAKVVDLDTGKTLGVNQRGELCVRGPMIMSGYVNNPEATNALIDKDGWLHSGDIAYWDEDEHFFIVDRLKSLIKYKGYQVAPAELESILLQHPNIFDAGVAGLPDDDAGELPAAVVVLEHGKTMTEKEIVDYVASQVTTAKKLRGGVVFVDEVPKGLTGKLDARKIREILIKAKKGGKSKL
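Biochemical qHTS of compounds, final roughly 60 µM downward over six points, against 10 nM purified firefly luciferase using Km concentrations of substrates (10 uM D-luciferin, 10 uM ATP) in Tris acetate pH 7.5 buffer; luminescence output.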
Luc counter – Counterscreen for Luciferase (Kinase-Glo TM) Inhibition; Luciferin 4-monooxygenase (Photuris pensylvanica), Q27757; Kinase-Glo luciferase, ATP luminescence, 8 min; Potency, µM (top dose mostly 38.3 µM), most hits filed as inhibitors; hit rate 0.28% among 200,000; further: nearly all actives have a fitted effect of over 60% in size
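Inhibition of Kinase-Glo luciferase light generation was assessed at 10 uM ATP in pH 7.2 imidazole buffer, with luminescence measured after eight minutes at ambient temperature.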
A number is an active result; n = inactive; u = inconclusive; x = no result given; [ ] = remark or other dose. Compounds with a hit are over-represented: about 7.4% of the library has one in this group of screens. The call rests on the fitted dose curve; in most records, active means well fitted curve in the direction sought with a large enough effect; inconclusive means small, poorly fitted or top-dose-only effect, or another doubt; inactive means no such curve, though single readings can be large; an effect the other way counts as inactive or inconclusive.

SMILES	SMN2 splice enh	NPC1 promoter act	Rab9 prom act	ELG1 genotox	FLuc modulator	Luc counter
CCN(CC)S(=O)(=O)c1ccc(N=Nc2c(C)[nH]n(C(N)=S)c2=O)cc1	u	u	u	n	8.5µM	n
CCOC(=O)c1[nH]c(C)c(CCC(=O)Nc2ccc(C(C)=O)cc2)c1C	x	x	x	x	n	x
O=C1c2ccccc2C(=O)N1CCN1CCc2ccccc21	n	u	u	u	13µM	n
CCOc1cc(/C=N/Nc2ccc(C(=O)O)cc2)ccc1OC(=O)c1ccccc1C	x	1.4µM	4µM	n	u	x
O=C(c1c[nH]c2ccccc12)N1CCN(Cc2ccccc2)CC1	n	n	n	n	21µM	n
COc1cc(/C=N/NC(=S)NCCN2CCOCC2)cc(OC)c1OC	n	n	n	u	n	n
Cc1nn(-c2ccccc2)c(Cl)c1/C=N/NC(=O)c1ccc(NS(=O)(=O)c2cccs2)cc1	13µM	u	u	u	0.85µM	n
Nc1ccccc1C(=O)NCc1ccc(F)cc1	n	n	n	n	n	n
CCNC(=O)COC(=O)c1ccc(-c2nc3ccccc3s2)s1	13µM	n	u	u	1.3µM	u
Clc1ccc(-c2nc3ccccc3[nH]2)cn1	x	u	u	n	19µM	x
CCCCOC(=O)c1ccc(NC(=O)c2nn(C)cc2Br)cc1	n	n	n	n	21µM	n
O=C(Nc1cnccn1)Nc1ccc(Cl)cc1Cl	x	n	u	n	n	n
COC(=O)c1ccc(C(NC(=O)OCc2ccccc2)/C(C)=C/[C@@H](C)C(=O)Nc2ccc(OC)cc2)cc1 (some centres not stated)	n	x	x	x	x	n
O=C(Nc1nccs1)c1ccc2ccccc2c1	x	3.2µM	3.2µM	n	3µM	x
CCOC(=O)c1sc(NC(=O)c2cc3c(s2)CCC(C)C3)nc1C (configuration not stated)	n	n	n	10µM	4.8µM	n
CNc1ncncc1-c1ccccc1OC	n	x	x	x	x	n
C[N+](C)(N)Cc1csc(-c2ccc(Cl)cc2)n1	n[9.22 µM]	x	x	x	x	n[7.66 µM]
COc1cccc(/C=N/NC(=S)Nc2cccc(C(=O)O)c2)c1O	16µM	n	n	n	0.19µM	n
Cc1nc2c(ccc3nc(NC(=O)C4CC4)sc32)s1	n	u	n	n	13µM	n
O=C(Nc1ccccc1-c1nc2ccccc2s1)C1=COCCO1	n	n	n	n	n	n
CC(=O)NCCNC(=O)c1ccc2c(=O)n(CCc3ccccc3)c(=O)[nH]c2c1	n	x	x	x	u	x
O=C(NCc1ccncc1)C(=O)Nc1nc2ccccc2s1	x	n	n	n	15µM	n
Cn1c(=O)c2c(nc(SCC(=O)NCc3ccc4c(c3)OCO4)n2Cc2ccccc2)n(C)c1=O	n	n	n	n	n	n
Cc1ccc2nc(N3CCN(c4ccccc4F)CC3)c3nnnn3c2c1	x	x	x	x	n	x
COc1ccc(NC(=O)OC(C)C)cc1	11.2µM	2µM	2.24µM	u	12µM	n
SMILES	SMN2 splice enh	NPC1 promoter act	Rab9 prom act	ELG1 genotox	FLuc modulator	Luc counter
Cc1cccc(NC(=O)c2ccccc2Br)n1	n	n	n	n	u	n
O=C(Nc1cccc(-c2ccc(N3CCOCC3)nn2)c1)c1ccc(Cl)cc1	x	u	u	u	2.13µM	x
O=C(O)c1cccc(-c2ccc3c(c2)OCO3)c1	x	n	n	n	u	x
CCOC(=O)C1(C)C=C(Nc2cccc(C)c2)C(=O)N1c1ccccc1 (configuration not stated)	n	x	x	x	n	x
O=C(CNc1ccccc1)N/N=C/c1cn(-c2ccccc2)nc1-c1ccccc1	n	n	n	n	n	n
Cc1ccc(Nc2nc3c(s2)CCC3)c(C)c1	13µM	u	u	21µM	7.6µM	n
Cc1nn(-c2ccccc2)c(Cl)c1/C=N/NC(=O)c1ccccc1NS(=O)(=O)c1cccs1	n	n	n	n	12µM	n
Nc1nc2ccc(S(=O)(=O)c3ccc4nc(N)sc4c3)cc2s1	n	n	n	n	n	n
